# Experimental data from PubChem BioAssay AID1117282 (The Scripps Research Institute Molecular Screening Center, 2014).
# The list shows a part of the results. Activity calls are given as the source filed them.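 How the source made its calls: active means mean inhibition across replicates above a set limit taken from the earlier primary screen (cut at about 11% in these data); inactive means the rest.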
# Target: RNA-editing ligase 1, mitochondrial (Trypanosoma brucei brucei) (UniProt P86926)
# Assay: TbREL1 RNA ligase inhibitors, confirmation, biochemical, FRET fluorescence, triplicate (AID 1117282);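 further: 0% = REL1 with substrate and DMSO and 100% = REL1 plus control inhibitor NSC42067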
# Conditions: TbREL1 RNA ligation, at 9.66 µM, hits give high values
# Sequence of RNA-editing ligase 1, mitochondrial (Trypanosoma brucei brucei) (P86926 whole entry, looked up): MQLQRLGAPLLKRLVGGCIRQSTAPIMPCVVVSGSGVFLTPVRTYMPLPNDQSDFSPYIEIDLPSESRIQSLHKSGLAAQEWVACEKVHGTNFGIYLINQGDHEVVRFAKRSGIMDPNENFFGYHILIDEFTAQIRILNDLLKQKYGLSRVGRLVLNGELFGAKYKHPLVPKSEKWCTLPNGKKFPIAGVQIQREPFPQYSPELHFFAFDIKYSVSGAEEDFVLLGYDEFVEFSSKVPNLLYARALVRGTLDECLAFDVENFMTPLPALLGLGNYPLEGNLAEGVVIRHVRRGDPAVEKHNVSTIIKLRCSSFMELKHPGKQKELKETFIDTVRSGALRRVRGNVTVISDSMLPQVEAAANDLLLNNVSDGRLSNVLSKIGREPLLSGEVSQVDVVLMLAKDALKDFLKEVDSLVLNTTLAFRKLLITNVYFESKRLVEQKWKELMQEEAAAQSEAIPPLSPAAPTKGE
row,Compound,inhibition
1,COc1cc(NC(=O)CCS(=O)(=O)c2ccc3c(c2)oc(=O)n3C)cc(OC)c1,2.33% (inactive)
2,COCc1c(N)c(C)nc(Cl)c1C#N,7.44% (inactive)
3,CC1(C)CC(N2CCN(C(c3ccccc3)c3ccccc3)CC2)=CC(=[N+]2CCCCC2)C1,16.7% (active)
4,Nc1ccc2nc3c(=O)[nH]c(=S)[nH]c3nc2c1,14.2% (active)
5,COc1ccc(C(C(=O)Nc2c(C)cccc2C)N2CCN(c3ccc(C)cc3)CC2)cc1 (centres undefined),-1.79% (inactive)
6,O=C(NCc1ccccc1)[C@@H]1CSC2c3ccccc3C(=O)N21 (some centres undefined),3.84% (inactive)
7,CC[C@@H](C)[C@@H]1CN([C@@H](C)CN2CCC[C@H]2CN2C(N)=NC[C@H]2C(C)C)C(=N)N1CCc1ccc(Cl)c(Cl)c1,13.3% (active)
8,O=C(Nc1cccc(F)c1)NC1CCCCCCC1,4.12% (inactive)
9,O=C(Nc1nc(-c2ccco2)c(-c2ccco2)s1)c1ccco1,6.13% (inactive)
10,C=CCn1c(=S)[nH]c2scc(-c3ccco3)c2c1=O,13.8% (active)
11,COc1cc(/C=C/C(=O)n2cnc3ccccc32)cc(OC)c1OC,2.66% (inactive)
12,COC(=O)C1=C(C)N(Cc2cccc(C(F)(F)F)c2)C(=NCc2cccc(C(F)(F)F)c2)NC1c1ccccc1C(F)(F)F (centres undefined),19.9% (active)
13,CC(C)Cn1c(N)c(C(=O)NCc2cccs2)c2nc3ccccc3nc21,6.35% (inactive)
14,CN1CCN(/N=C2/C(=O)Nc3ccc([N+](=O)[O-])cc32)CC1,3.63% (inactive)
15,COC(=O)C1=C(C)N(Cc2cccc(C(F)(F)F)c2)C(=NCc2ccccc2)NC1c1ccccc1C(F)(F)F (centres undefined),21.2% (active)
16,COc1c(O)cc2oc(-c3ccc(O)c(O)c3)cc(=O)c2c1O,12.7% (active)
17,CCCCCn1c(=O)[nH]c2cc(C(=O)NCCCN3CCCCC3C)ccc2c1=O (centres undefined),7.94% (inactive)
18,Cc1nnsc1C(=O)Nc1cccc(Cl)c1C,2.09% (inactive)
19,CNc1nc(Nc2ccc(C)c(Cl)c2)nc(N)c1[N+](=O)[O-],9.65% (inactive)
